Experimental data published in ChEMBL document CHEMBL1961873, “Compounds: GSK PKIS; Assays: Nanosyn kinase panel” (2012).
Where “and” joins values, the source holds several entries; their conditions need not be identical. Identical values can stand only once.

target: T1, Sphingosine kinase 2 (Homo sapiens) (UniProt Q9NRA0); details: at 1 µM
T1 sequence (whole entry): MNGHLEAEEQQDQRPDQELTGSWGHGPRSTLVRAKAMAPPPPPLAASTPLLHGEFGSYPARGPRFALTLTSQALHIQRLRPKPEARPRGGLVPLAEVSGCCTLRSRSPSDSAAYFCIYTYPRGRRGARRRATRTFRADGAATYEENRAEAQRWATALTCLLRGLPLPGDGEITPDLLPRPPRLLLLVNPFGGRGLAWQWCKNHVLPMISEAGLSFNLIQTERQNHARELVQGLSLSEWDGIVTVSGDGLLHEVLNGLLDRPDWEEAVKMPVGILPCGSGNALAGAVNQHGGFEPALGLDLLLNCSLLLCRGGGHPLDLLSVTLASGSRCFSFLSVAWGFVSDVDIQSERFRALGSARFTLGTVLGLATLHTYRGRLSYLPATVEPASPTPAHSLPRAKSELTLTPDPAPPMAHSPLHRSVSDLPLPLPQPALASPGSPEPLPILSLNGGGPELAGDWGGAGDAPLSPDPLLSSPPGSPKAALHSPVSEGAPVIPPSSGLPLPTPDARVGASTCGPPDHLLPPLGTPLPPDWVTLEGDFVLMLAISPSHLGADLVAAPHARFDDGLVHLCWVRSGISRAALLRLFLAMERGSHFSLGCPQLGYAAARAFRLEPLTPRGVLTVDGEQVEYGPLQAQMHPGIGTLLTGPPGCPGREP

In order of falling inhibition:
1. CCn1c(-c2nonc2N)nc2cncc(C(=O)NCCNC)c21  8.93%
2. CS(=O)(=O)CCNCc1ccoc1-c1ccc2ncnc(Nc3ccc(OCc4ccccc4)cc3)c2c1  1.07%
3. Fc1cccc(COc2ccc(Nc3ncncc3C#Cc3ccccc3)cc2Cl)c1  0.98%
4. NS(=O)(=O)c1cccc(N/C=C2\C(=O)Nc3ccccc32)c1  0.83%
5. CCS(=O)(=O)c1ccc(OC)c(Nc2ncc(-c3cccc(C(C)=O)c3)o2)c1  0.73%
6. Cc1cc(O)cc(C)c1/C=C/c1cncc(C(N)=O)c1  0.47%
7. COc1c(C(N)=O)cc(-c2ccc(Cl)cc2)cc1-c1ccc(S(N)(=O)=O)cc1  0.28%
8. Cn1c(-c2nonc2N)nc2cnccc21  0.16%
9. CS(=O)(=O)CCNCc1ccc(-c2ccc3ncnc(Nc4ccc(OCc5ccccc5)cc4)c3c2)o1  0.16%
10. c1ccc(-c2n[nH]cc2-c2ccnc(-c3ccc(OCCn4ccnc4)cc3)c2)nc1  0.04%
11. CS(=O)(=O)Nc1ccc(-c2ccc3c(NC(=O)C4CC4)n[nH]c3c2)cc1  0%
12. CNC(=O)c1cncc(/C=C/c2ccccc2C)c1  0%
13. c1cnn2ncc(-c3ccnc(NCCCN4CCOCC4)n3)c2c1  0%
14. O=C(O[C@H]1CN[C@H](C#Cc2cc3ncnc(Nc4ccc5c(cnn5Cc5ccccc5)c4)c3s2)C1)N1CCOCC1  -0.03%
15. NC(=O)c1ccc2c(-c3ccnc(NCCCO)n3)c(-c3ccc(F)cc3)nn2c1  -0.19%
16. Cc1ccc(-c2cc3c(NC(=O)C4CC4)ncnc3o2)cc1  -0.24%
17. COc1ccc(Nc2ncc(-c3ccccc3)o2)cc1OC  -0.4%
18. COC(=O)Nc1nc2ccc(Oc3ccc(NC(=O)Nc4cc(C(F)(F)F)ccc4F)cc3)cc2s1  -0.44%
19. COc1cc2c(cc1Nc1nc(Nc3cccc(F)c3C(N)=O)c3cc[nH]c3n1)N(C(=O)CN1CCN(C(C)C)CC1)CC2  -0.67%
20. CNC(=O)c1ncccc1Nc1nc(Nc2cc3c(cc2OC)CCCN3C(=O)CN(C)C)nc2[nH]ccc12  -1.01%
21. CC(C)c1ccc(-c2cc(-c3c[nH]nc3-c3ccccn3)ccn2)cc1  -1.09%
22. CNC(=O)c1sc(-n2cnc3cc(OC)c(OC)cc32)cc1OCc1ccccc1C(F)(F)F  -1.5%
23. CCN1CCC(C(=O)Nc2n[nH]c3nnc(-c4cccc(F)c4F)cc23)CC1  -1.5%
24. O=C(Nc1n[nH]c2nnc(-c3cccnc3)cc12)C1CC1  -1.77%
25. N#Cc1cccc(Nc2ncc(-c3ccccc3)o2)c1  -1.96%
26. O=C1Nc2ccccc2/C1=C1\CCc2cc(O)ccc21  -2.47%
27. FC(F)(F)CNc1nccc(-c2cnn3ncccc23)n1  -4.21%
28. NS(=O)(=O)c1ccc(N/N=C2\C(=O)Nc3cccc(CCc4ccncc4)c32)cc1  -4.51%

`Nc1nccc(-c2c(-c3ccc(F)cc3)ncn2C2CCNCC2)n1` was tested, and the inhibition was 1.73% and 0.57%.
In the case of `CN1CCC(C(=O)Nc2n[nH]c3nc(-c4ccc(O)cc4)c(Br)cc23)CC1`, the inhibition is reported as 1.49% and 0%.
For `CN1CCN(Cc2ccc(-c3cc4ncnc(Nc5ccc(OCc6cccc(F)c6)c(Cl)c5)c4s3)o2)CC1`, the inhibition was 2.36% and -0.62%.

target: Casein kinase II subunit alpha (Homo sapiens) (UniProt P68400); details: at 0.1 µM
Sequence (P68400 whole entry, looked up): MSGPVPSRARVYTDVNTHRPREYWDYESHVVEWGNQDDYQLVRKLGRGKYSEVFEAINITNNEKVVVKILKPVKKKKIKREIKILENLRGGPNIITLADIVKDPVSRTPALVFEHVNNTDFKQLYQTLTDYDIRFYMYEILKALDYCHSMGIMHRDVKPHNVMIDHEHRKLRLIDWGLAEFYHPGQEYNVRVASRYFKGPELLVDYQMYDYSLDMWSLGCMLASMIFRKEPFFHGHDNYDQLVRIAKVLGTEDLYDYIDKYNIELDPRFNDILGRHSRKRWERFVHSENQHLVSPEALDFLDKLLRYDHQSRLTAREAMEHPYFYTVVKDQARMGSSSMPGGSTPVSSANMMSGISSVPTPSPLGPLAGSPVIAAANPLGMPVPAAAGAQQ

In order of falling inhibition:
1. FC(F)(F)CNc1nccc(-c2cnn3ncccc23)n1  9.47%
2. CS(=O)(=O)CCNCc1ccc(-c2ccc3ncnc(Nc4ccc(OCc5ccccc5)cc4)c3c2)o1  9.29%
3. CNC(=O)c1ncccc1Nc1nc(Nc2cc3c(cc2OC)CCCN3C(=O)CN(C)C)nc2[nH]ccc12  6.76%
4. COc1cc2c(cc1Nc1nc(Nc3cccc(F)c3C(N)=O)c3cc[nH]c3n1)N(C(=O)CN1CCN(C(C)C)CC1)CC2  6.72%
5. CCS(=O)(=O)c1ccc(OC)c(Nc2ncc(-c3cccc(C(C)=O)c3)o2)c1  6.61%
6. NS(=O)(=O)c1ccc(N/N=C2\C(=O)Nc3cccc(CCc4ccncc4)c32)cc1  5.35%
7. CNC(=O)c1sc(-n2cnc3cc(OC)c(OC)cc32)cc1OCc1ccccc1C(F)(F)F  5.33%
8. CCN1CCC(C(=O)Nc2n[nH]c3nnc(-c4cccc(F)c4F)cc23)CC1  5.2%
9. CNC(=O)c1cncc(/C=C/c2ccccc2C)c1  4.87%
10. Fc1cccc(COc2ccc(Nc3ncncc3C#Cc3ccccc3)cc2Cl)c1  4.56%
11. CCn1c(-c2nonc2N)nc2cncc(C(=O)NCCNC)c21  4.41%
12. NC(=O)c1ccc2c(-c3ccnc(NCCCO)n3)c(-c3ccc(F)cc3)nn2c1  3.49%
13. O=C1Nc2ccccc2/C1=C1\CCc2cc(O)ccc21  3.18%
14. O=C(Nc1n[nH]c2nnc(-c3cccnc3)cc12)C1CC1  3.14%
15. N#Cc1cccc(Nc2ncc(-c3ccccc3)o2)c1  2.39%
16. NS(=O)(=O)c1cccc(N/C=C2\C(=O)Nc3ccccc32)c1  2.24%
17. CS(=O)(=O)CCNCc1ccoc1-c1ccc2ncnc(Nc3ccc(OCc4ccccc4)cc3)c2c1  2.14%
18. CS(=O)(=O)Nc1ccc(-c2ccc3c(NC(=O)C4CC4)n[nH]c3c2)cc1  2.09%
19. Cc1ccc(-c2cc3c(NC(=O)C4CC4)ncnc3o2)cc1  2.02%
20. Cc1cc(O)cc(C)c1/C=C/c1cncc(C(N)=O)c1  2%
21. c1cnn2ncc(-c3ccnc(NCCCN4CCOCC4)n3)c2c1  1.83%
22. Cn1c(-c2nonc2N)nc2cnccc21  1.78%
23. COc1c(C(N)=O)cc(-c2ccc(Cl)cc2)cc1-c1ccc(S(N)(=O)=O)cc1  1.48%
24. c1ccc(-c2n[nH]cc2-c2ccnc(-c3ccc(OCCn4ccnc4)cc3)c2)nc1  1.26%
25. COc1ccc(Nc2ncc(-c3ccccc3)o2)cc1OC  1.03%
26. CC(C)c1ccc(-c2cc(-c3c[nH]nc3-c3ccccn3)ccn2)cc1  0.16%
27. COC(=O)Nc1nc2ccc(Oc3ccc(NC(=O)Nc4cc(C(F)(F)F)ccc4F)cc3)cc2s1  -0.3%
28. O=C(O[C@H]1CN[C@H](C#Cc2cc3ncnc(Nc4ccc5c(cnn5Cc5ccccc5)c4)c3s2)C1)N1CCOCC1  -2.6%

In the case of `Nc1nccc(-c2c(-c3ccc(F)cc3)ncn2C2CCNCC2)n1`, the inhibition is reported as 0.26% and 2.91%.
With `CN1CCC(C(=O)Nc2n[nH]c3nc(-c4ccc(O)cc4)c(Br)cc23)CC1` the inhibition was 6.41% and 0.96%.
`CN1CCN(Cc2ccc(-c3cc4ncnc(Nc5ccc(OCc6cccc(F)c6)c(Cl)c5)c4s3)o2)CC1` was tested, and the inhibition was 12.7% and 7.35%.
